Sampled rows, rich in hits. Any-hit rate of the full collection: about 1.6%.
Cdc25B inh: human M-phase inducer phosphatase 2 inhibition; P30305; recombinant Cdc25B, OMFP fluorescence Ex485/Em525; inhibition, %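 (compounds tested at 10 µM final in the well)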; 65,000 tested, 0.1% active; AID 368; in the data active = inhibition above about 50%
Target sequence (P30305 whole entry, looked up): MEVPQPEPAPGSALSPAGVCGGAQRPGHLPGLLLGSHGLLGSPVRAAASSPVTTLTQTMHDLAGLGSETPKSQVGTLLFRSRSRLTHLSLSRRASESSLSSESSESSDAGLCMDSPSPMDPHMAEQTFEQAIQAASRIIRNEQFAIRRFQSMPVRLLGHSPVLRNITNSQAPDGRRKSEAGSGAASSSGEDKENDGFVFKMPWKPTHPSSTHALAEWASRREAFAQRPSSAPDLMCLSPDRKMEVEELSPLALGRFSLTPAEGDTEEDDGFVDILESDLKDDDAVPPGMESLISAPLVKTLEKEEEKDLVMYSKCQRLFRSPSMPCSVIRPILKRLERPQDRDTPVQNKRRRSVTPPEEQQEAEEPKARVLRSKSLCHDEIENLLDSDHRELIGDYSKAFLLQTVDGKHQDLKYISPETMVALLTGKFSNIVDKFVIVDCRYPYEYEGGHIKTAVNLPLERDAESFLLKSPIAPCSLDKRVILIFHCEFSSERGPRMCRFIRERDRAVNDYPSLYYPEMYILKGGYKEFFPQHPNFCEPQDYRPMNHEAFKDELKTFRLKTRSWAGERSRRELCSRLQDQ
mHtt clearance: compounds clearing mutant huntingtin protein; HeLa Exon1htt(103Q)mCFP, aggregate imaging; zero = plate's median compound well; inhibition, % at 1.5 µM; 47,000 tested, 0.42% active; AID 853;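 active = inhibition of aggregate fluorescence above about 70%, also judged a hit by eye on the cell image, limit read from the data, passing the limit was not always enough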;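 note: cells exposed to compound for three days before fixation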
SK-BR-3 tox 24h: SK-BR-3 proliferation inhibitors. 41,000 tested, 0.47% active. viability, % at 10 µM. AID 847. SK-BR-3 viability, CellTiter-Glo ATP luminescence, 24 h; stronger effect = lower value;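 active = viability at or below the median of all test compounds minus 3 SD, in both replicates if run twice, cut at about 45% in these data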;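 note: 100% = median untreated cell wells and 0% = median positive control drug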
MKP-1 inh: inhibitors of human MKP-1 phosphatase; recombinant MKP-1, OMFP hydrolysis fluorescence; inhibition, %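 (compounds tested at a single concentration somewhere between 10 and 100 µM)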; 65,000 tested, 0.15% active; AID 374;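 active = inhibition above about 50%, limit read from the data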;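 note: 0% = DMSO max control wells and 100% = wells with enzyme stopped by NaOH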
Jurkat viability: cytotoxicity toward Jurkat cells | Jurkat E6.1 viability, ATP luminescence, 48 h | inhibition, % at 4 µM | 56,000 tested, 1.2% active;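 active = inhibition above the mean inhibition of all tested compounds plus 3 SD, cut at about 28% in these data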
The depositor's hits bear a star; i = inactive; x = no result given.

SMILES | Cdc25B inh | mHtt clearance | SK-BR-3 tox 24h | MKP-1 inh | Jurkat viability
CC(C)(C)c1cc(NC(=O)c2cccnc2)no1 | 2 | 78* | 112 | 38 | -6
Cc1c(C(=O)OCC(C)C)[nH]c2c1C(=O)CC(c1ccco1)C2 (stereo not drawn) | -10 | 20 | x | 5 | 99*
CCCCC(=O)C1=C(N2CCCC2)CC(C)(C)CC1=O | x | 72* | x | x | x
O=S1(=O)Nc2c(ccc3cccnc23)-c2ccccc21 | 3 | x | 85 | -12 | 67*
CCOC(=O)CSc1nc(N)cc(=O)[nH]1 | 2 | x | 76 | -5 | 2
COCCCn1c(SCC(=O)Nc2nnc(C)s2)nnc1-c1ccoc1C | -3 | 78* | 89 | -16 | -2
CC(=O)N(C(C)=O)C1=C(C#N)C2(CCCCC2)Cc2ccccc21 | x | -27 | x | x | x
CCCc1ccc(-c2ccc(F)c(N)c2)nc1 | -1 | x | x | 11 | 60*
COc1cccc(C(=O)Nc2ncc3c(n2)CC(c2ccc(OC)cc2OC)CC3=O)c1 (stereo not drawn) | -4 | x | 83 | -5 | 43*
COc1ccccc1C1C=C(c2ccccc2)Nc2nnnn21 (stereo not drawn) | -4 | x | 93 | 12 | 80*
N#CC1=C(N)N2C(=C(C#N)C13CCCCC3)SC1CCCCC12O (stereo not drawn) | 63* | x | x | 3 | 14
O=C(NCc1cccnc1)NC1(C(F)(F)F)Oc2ccc(Cl)cc2O1 (stereo not drawn) | -10 | -10 | x | 3 | 45*
O=C1CCC(C(=O)NC2(C(=O)NC3CCCCC3)CCCCC2)N1 (stereo not drawn) | -9 | 11 | 28* | 8 | x
CCc1ccc2oc(-c3cc(N)cc(C)c3O)nc2c1 | 2 | 25 | 86 | 14 | 47*
COc1ccc(Nc2ncc3c(n2)CC(c2ccccc2)CC3=O)cc1 (stereo not drawn) | 6 | x | 75 | 20 | 9
COc1ccc(OC)c(NC(=O)CSc2nnc(Cc3cccn3C)n2CCc2ccccc2)c1 | -29 | x | x | 65* | 5
CC(=O)Nc1cccc(NC(=O)C2CCCN2C(=O)Nc2ccccc2C)c1 (stereo not drawn) | -3 | x | 94 | 9 | 2
N=C1N(/N=C/c2ccccc2)C(=Nc2ccccc2)C(=S)N1c1ccccc1 | x | -21 | x | x | x
O=C(c1cccc(S(=O)(=O)N2CCCC2)c1)c1nnc(-c2ccncc2)o1 | -5 | x | x | 8 | 7
COc1ccccc1NS(=O)(=O)c1ccc(OC)c(OC)c1 | -3 | -9 | 29* | -24 | 8
Cc1ccc2c(c1)[nH]c1c(N3CCN(Cc4ccccc4)CC3)ncnc12 | 4 | 4 | 64 | 2 | 34*
O=C(Nc1cccc(NS(=O)(=O)c2ccc(S(=O)(=O)NC3CC3)cc2)c1)c1ccccn1 | 2 | -30 | 83 | 27 | 2
O=C(CSc1nnc(-c2cccs2)n1-c1ccccc1)NCc1ccc2c(c1)OCO2 | -4 | 73* | 73 | -3 | -5
O=C(NCc1cccs1)C1CCN(c2ccc(S(=O)(=O)N3CCOCC3)cc2Cl)CC1 | -17 | -297 | 74 | -20 | 91*
Cc1cc2ncn(S(=O)(=O)c3ccc(S(=O)(=O)N4CCCCCC4)cc3)c2cc1C | x | 71* | x | x | x
SMILES | Cdc25B inh | mHtt clearance | SK-BR-3 tox 24h | MKP-1 inh | Jurkat viability
OC12CCCCC1C(c1ccc3c(c1)OCO3)N(Cc1ccccc1F)CC2 (stereo not drawn) | 7 | 73* | 73 | -4 | -5
COC(=O)c1ccc(Oc2cc(C)nc(SC)n2)cc1 | -7 | i | 85 | 2 | 65*
COc1ccc(Nc2ccc3nnc(-c4ccc(Br)cc4)n3n2)cc1 | x | -8 | x | x | x
O=C(CCCCn1c(=O)c2ccccc2n(Cc2ccc(F)cc2)c1=O)NCc1ccco1 | -11 | -16 | 50 | 31 | 37*
CN(Cc1ccccc1)C(=O)CSc1nnc(-c2ccco2)n1-c1ccccc1 | -6 | x | x | 6 | 8
O=C(COC(=O)Cn1c(C(F)(F)F)nc2ccccc21)Nc1ccc2c(c1)OCCO2 | x | 21 | x | x | x
COc1ccc(NC(=O)COC(=O)CCCc2c[nH]c3ccccc23)cc1OC | x | 32 | x | x | x
Cc1cc(C)nc(N2CCCC(C(=O)NCCC3=CCCCC3)C2)n1 (stereo not drawn) | 17 | 2 | 94 | 1 | -6
O=C(Nc1ccccc1)c1ccc(S(=O)(=O)NCc2ccco2)cc1 | -7 | x | 91 | -1 | 11
Oc1ccc(COCc2ccccc2)c2cccnc12 | -3 | -29 | 49 | 0 | 68*
CCn1c(SCC(=O)c2ccc(Cl)cc2)nnc1-c1cccs1 | x | -9 | x | x | x
CN(CC(=O)Nc1ccccn1)S(=O)(=O)c1ccc(Cl)cc1 | x | 18 | x | x | x
CCCCc1ccc(-c2ccc(Br)cc2)nc1 | x | -119 | x | x | x
COC(=O)c1ccccc1S(=O)(=O)Nc1ccc(OC)nc1 | -6 | -10 | 85 | -11 | -2
CN(CCCC(=O)Nc1ccncc1)S(=O)(=O)c1ccc(Cl)cc1 | -22 | 26 | x | 4 | 45*
COc1ccccc1N1CCN(C(=O)CSc2nc(C)c(Cc3ccccc3)c(=O)[nH]2)CC1 | 8 | 80* | 79 | 7 | 1
COc1ccccc1N=c1oc2cc(O)ccc2cc1C(N)=O | -9 | x | 74 | -3 | 43*
COc1ccc(C(=O)CSc2nnc(Cn3cnc4ccccc43)o2)cc1 | 7 | x | 95 | 21 | 92*
CC1CCN(c2ccccc2N)CC1 | 5 | 10 | 102 | -7 | -7
CCOC(=O)c1[nH]c2c(c1C)C(=O)CC(c1ccc(OC)c(OC)c1)C2 (stereo not drawn) | -17 | x | x | -1 | x
CC12C(=O)N(c3nccs3)C(=O)C1C1C=CC2C1 (stereo not drawn) | -7 | x | 96 | 5 | -3
Oc1c(CN2CCN(c3ccccn3)CC2)cc(Cl)c2cccnc12 | -4 | x | 75 | 7 | 45*
O=C(Nc1ccc(Br)cc1)c1ccc(N2C(=O)C3CC=C(Cl)CC3C2=O)cc1 (stereo not drawn) | x | -32 | x | x | x
COc1ccc(NS(=O)(=O)c2ccc(SC)cc2)cc1 | 1 | 86* | 82 | -14 | 1
O=C(c1cccc(F)c1)N1CCN(c2cccc(C(F)(F)F)c2)CC1 | -9 | x | x | 3 | -4
O=C(O)C1C2C=CC(C2)C1C(=O)N1CCOCC1 (stereo not drawn) | 2 | x | 105 | -21 | 4
CS(=O)(=O)c1nc(-c2ccco2)cc(C(F)(F)F)n1 | -1 | -1 | 31* | 1 | x
Cc1ccc(/C(O)=C2\C(=O)C(=O)N(CCCN(C)C)C2c2ccccn2)cc1 (stereo not drawn) | 3 | 46 | 92 | -8 | -2
Cc1cc(C(=O)NCc2cccs2)c(C)o1 | -8 | -81 | 97 | 32 | -5
CCC(=O)Nc1c(C#N)c2nc3ccccc3nc2n1-c1ccc(C)cc1 | 9 | x | 87 | -18 | 1
